From PubChem BioAssay
Values without a mark were called inactive. Activity calls are given as the source filed them. Cut-off read from the data, not from the text of the source: active = inhibition above about 30%; inactive = the rest.

Test: growth suppression of yeast trafficking mutant, preliminary HTS, modulators of trafficking downstream of Golgi apparatus project, 1536-format plate, OD 615 nm (AID 637)
Conditions: yeast transport mutant growth, absorbance 615 nm, 18 h; hits give high values

Row | Compound | inhibition
1 | CC(C)(C)C(O)C(Oc1ccc(Cl)cc1)n1cncn1 (stereo not given) | 94% (active)
2 | COc1cc(/C=N/n2cnnc2)ccc1OC(=O)N(C)C | -2.06%
3 | Nc1ccnn1C1CCNCC1 | -2.06%
4 | COC(=O)c1c(C)n(Cc2ccc3c(c2)OCO3)c2ccc(O)cc12 | -1.94%
5 | O=C(c1ccc(CS(=O)(=O)c2ccccc2)o1)N1CCC2(CC1)OCCO2 | -2.73%
6 | COc1cc(C2NCc3ccccc3-n3cccc32)ccc1O (stereo not given) | -1.27%
7 | COc1ccc(CN2CCN(C(=O)Cc3ccccc3)CC2)c(OC)c1 | 1.59%
8 | CC(C)OC(=O)c1c(N)n(CC2CCCO2)c2nc3ccccc3nc12 (stereo not given) | -3.17%
9 | O=C(c1sc2ccccc2c1Cl)N1CCC2(CC1)OCCO2 | -7.5%
10 | CSc1ccc(C(=O)C(C)(C)N2CCOCC2)cc1 | 6.56%
11 | CCCCCCC(N)CC(=O)O (stereo not given) | -8.17%
12 | CC(C)(C)OC(=O)c1c(N)n(Cc2ccco2)c2nc3ccccc3nc12 | -6.13%
13 | c1cncc(CNC2=NCCCCC2)c1 | -4.92%
14 | COc1ccccc1-n1c(O)c(C=NCc2ccc3c(c2)OCO3)c(=O)[nH]c1=O | -0.48%
15 | O=C(CCCOc1ccc(Cl)cc1Cl)N1CCC2(CC1)OCCO2 | -2%
16 | Cc1oc2ccc(OC(=O)N(C)C)cc2c1C(=O)OC(C)C | 10.2%
17 | Oc1ccc(C2NCc3ccccc3-n3cccc32)cc1Cl (stereo not given) | -3.17%
18 | O=c1[nH]c(=O)n(-c2ccc(F)cc2)c(O)c1C=Nc1ccccc1N1CCCC1 | 3%
19 | CCOC(=O)C1CCCCC12C(C#N)=C(N)Oc1n[nH]c(C)c12 (stereo not given) | 25.1%
20 | COCCOC(=O)C1=C(N)Oc2c(c(=O)oc3ccccc23)C1c1ccncc1 (stereo not given) | -2.22%

Row | Compound | inhibition
21 | CCN1CCN(c2ncnc3ccc(Br)cc23)CC1 | 5.25%
22 | CCOP(=S)(OCC)c1ccc(N(C)C)cc1 | -12.1%
23 | NC(=O)CSP(=O)(c1ccccc1)c1ccccc1 | -2.9%
24 | Nc1ccc(C2(c3ccc(N)cc3)CN3CCC2CC3)cc1 | 0%
25 | CN(C)c1cc(N)c2c(n1)CCC2 (tested in a mixture with another compound) | -5.17%
26 | CCOc1ccc(-n2c(O)c(C=NCCN3CCNCC3)c(=O)[nH]c2=O)cc1 | -3.71%
27 | CC(=NCCCO)c1c(O)n(Cc2ccccc2)c(=O)[nH]c1=O | 3.67%
28 | Cc1cc(N2C(=O)C3CCCN3C2c2cccc(Cl)c2)no1 (stereo not given) | -0.97%
29 | COc1ccc(S(=O)(=O)NC(CC(=O)N2CCC3(CC2)OCCO3)c2ccco2)cc1 (stereo not given) | -0.48%
30 | COc1ccccc1N1CCN(Cc2c(F)cccc2F)CC1 | 0.98%
31 | CSc1ccc(CNC2CN3CCC2CC3)cc1 (stereo not given) | -3.77%
32 | Cc1ccc(C)c(NC2=NCCCS2)c1 | -1.59%
33 | CC1=C(C(=O)OC(C)C)[C@]2(C(=O)N(CC(N)=O)c3ccccc32)C(C#N)=C(N)O1 | 19.5%
34 | CCCCn1c(O)c(C(C)=NCCc2ccccc2)c(=O)[nH]c1=O | 9.51%
35 | O=C1C2CCCN2C(c2ccc(Cl)c(Cl)c2)N1c1ccccn1 (stereo not given) | 1.77%
36 | COC(=O)CC1(Cc2ccccc2)C(=O)NC(=O)NC1=O | -0.98%
37 | Cc1ccc(S(=O)(=O)Cc2ccc(C(=O)N3CCC4(CC3)OCCO4)o2)cc1 | -5.64%
38 | O=C1CC(N2CCC(n3c(=O)[nH]c4ccccc43)CC2)C(=O)N1c1ccc(F)cc1 (stereo not given) | -6.5%
39 | CCOc1cc2[nH]c(=S)n(CCCC(=O)N3CCC4(CC3)OCCO4)c(=O)c2cc1OCC | -4.75%
40 | CC(=NCc1ccc2c(c1)OCO2)c1c(O)n(C)c(=O)n(C)c1=O | -2%
